# In PubChem BioAssay (NCI):
# This is part of a sample that, as a whole, favours compounds with a hit. Of some 83,000 tested, about 20% had one in any assay.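 96-well plates, one dose, 48 hours. Percent growth reported; active if below 10.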 Activity calls are given as the source filed them.
# Test system: HL-60(TB) leukemia
# Experiment: NCI-60 one-dose screen, 48 h (100 = growth as untreated, 0 = no growth, -100 = all killed)
# Details: 10 µM unless noted
row,Compound,growth
1,CC1=C(C)C(=O)C(Nc2ccc3c(c2)OCCO3)=C(Br)C1=O,-44.2% (active)
2,O=C(Nc1ccc(Br)cc1)Nc1nc2ccc([N+](=O)[O-])cc2s1,-44.3% (active)
3,Cc1nn(-c2ccccc2)c2nc(CCl)[nH]c(=O)c12,33.1% (inactive)
4,CNC(=O)c1c(NC(=O)c2cccc(C(F)(F)F)c2F)sc2c1CCC(=O)C2,4.41% (active)
5,CN1C(=S)N(C)C2C1NN=C1SC(c3ccccc3)=CC(=O)N12 (stereo unspecified),80.7% (inactive)
6,CCN(CC)c1cn(-c2ccc(S(N)(=O)=O)cc2)nn1,105% (inactive)
